According to PubChem BioAssay (NCI):
The panel holds about 83,000 compounds, 20% with a hit somewhere; the sample as a whole holds those more often.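 Each cell line was grown in a 96-well plate and treated with one concentration of compound for 48 hours. Values below 10 were considered active.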 Unmarked numbers belong to inactive results. Calls of active or inactive are those of the source.

Legend:
Test in all cases: NCI-60 one-dose screen, 48 h (100 = growth as untreated, 0 = no growth, -100 = all killed)
Details in all cases: 10 µM unless noted
[1] = tested on: DU-145 prostate
[2] = tested on: K-562 leukemia
[3] = tested on: MALME-3M melanoma
[4] = tested on: MDA-MB-231 breast
[5] = tested on: RXF 393 renal
[6] = tested on: SF-268 CNS
[7] = tested on: SF-295 CNS
[8] = tested on: SF-539 CNS
[9] = tested on: UACC-257 melanoma
[10] = tested on: HCT-15 colon
[11] = tested on: HT29 colon
[12] = tested on: SNB-75 CNS
[13] = tested on: SNB-19 CNS
[14] = tested on: U251 CNS
[15] = tested on: PC-3 prostate
[16] = tested on: SK-MEL-5 melanoma
[17] = tested on: UACC-62 melanoma
[18] = tested on: SK-MEL-28 melanoma
[19] = tested on: LOX IMVI melanoma
[20] = tested on: M14 melanoma

SMILES | growth [1] | growth [2] | growth [3] | growth [4] | growth [5] | growth [6] | growth [7] | growth [8] | growth [9] | growth [10] | growth [11] | growth [12] | growth [13] | growth [14] | growth [15] | growth [16] | growth [17] | growth [18] | growth [19] | growth [20]
CC1(n2nnnc2N2CCCN(c3ncccc3N)CC2)CCC1 | 109% | 87.8% | 98.6% | 99.9% | 98.2% | 97% | 95.5% | 94.8% | 108% | 58.3% | 108% | 81.7% | 98.6% | 101% | 75.3% | 86.3% | 94.9% | 100% |  | 
CC(=O)OC[C@]12CC[C@@H](/C(C)=N/O)[C@@H]1[C@H]1CC[C@@H]3[C@@]4(C)CCCNC(C)(C)[C@@H]4CC[C@@]3(C)[C@]1(C)CC2 | 77.3% | 41.3% | 89.2% | 82.7% | 71.2% | 62.8% | 84.5% | 79.5% | 81.4% | 60.1% | 59.6% | 63.9% | 83.1% | 68.7% | 42.5% | 51.3% | 66.5% | 86% |  | 
O=C(O[C@@H]1Cc2c(O)cc(O)cc2O[C@@H]1c1cc(O)c(O)c(O)c1)c1cc(O)c2c(c1)OCO2 | 99.7% | 91% | 108% | 101% | 111% | 97% | 103% | 108% | 83% | 104% | 95.3% | 93.8% | 104% | 83.4% | 83.6% | 98.5% |  | 101% | 95.6% | 
CC(=O)n1c(/C(C#N)=C/c2ccc(N(C)C)cc2)cc2ccccc21 | 35.8% | 15% | 57% | 44.7% | 24.6% | 56.9% | 7.39% (active) | 17.1% | 68.6% | 23.9% | 9.7% (active) | -6.19% (active) | 35.8% |  | 39.4% | 29.7% | 26.8% | 60.8% |  | 26.8%
C=C(C)[C@@H]1CC[C@]2(C=NCCCNCCCCNCCCN)CC[C@]3(C)[C@H](CC[C@@H]4[C@@]5(C)CCCNC(C)(C)[C@@H]5CC[C@]43C)[C@@H]12 | 101% | 20.1% | 103% | 104% | 110% | 102% | 91.2% | 95.3% | 107% | 82.6% | 39% | 114% | 88.3% |  | 85.9% | 96% | 100% | 111% |  | 98.5%
O=C1C(=O)c2ccccc2C(O)=C1CCCc1ccc(C2CCCCC2)cc1 | 39.2% | 32.8% | 87.9% | 52.1% | 67.2% | 38.1% | 39.7% | 29.2% | 34.9% | 41.4% | 41.8% | 54.9% | 39.9% |  | 39.2% | 20.6% | 47.9% | 47.4% |  | 56.3%
C=C(C)[C@@H]1CC[C@]2(C(=O)N3CCN(CC)CC3)CC[C@]3(C)[C@H](CC[C@@H]4[C@@](C)(CCC(=O)N5CCN(CC)CC5)[C@H](C(=C)C)CC[C@]43C)[C@@H]12 | 70.8% | 30.4% | 43.2% | 58.6% | 48.8% | 76.9% | 47.8% | 66% | 18.6% | 9.11% (active) | 17.3% | 69.2% | 85.1% |  | 32.5% | 45.5% | 50.9% | 55.8% |  | 35.8%
CC1(C)C=CC[C@]2(C)[C@H]3CC[C@@H]4[C@H]5[C@H](C(=O)/C=C/c6cccnc6)CC[C@]5(CO)CC[C@@]4(C)[C@]3(C)CC[C@@H]12 | -94.2% (active) | -29.3% (active) | -85% (active) | -77.6% (active) | -86.7% (active) | -57.6% (active) | -91.4% (active) | -96.2% (active) | -49.7% (active) | -61.7% (active) | -28% (active) | -89.8% (active) | -90.4% (active) | -90.8% (active) | -41.1% (active) | -99.3% (active) | -63.2% (active) | -92% (active) |  | 
Nc1ncnc2nc(Br)[nH]c12 | 102% | 89.6% | 100% | 99.8% | 103% | 98.3% | 102% | 103% | 87.7% | 108% | 102% | 87.2% | 101% |  | 78.3% | 100% |  | 114% | 93.7% | 92.1%
COc1ccc(/C=C(\C#N)c2cc3ccccc3n2C(C)=O)cc1 | 99.7% | 25.1% | 83.8% | 82% | 88.3% | 97.3% | 84% | 93.8% | 99.6% | 41% | 68.8% | 74% | 87.2% |  | 84.6% |  | 74.1% | 87.2% |  | 70.7%
CCC(=O)c1c(C)[nH]c(C)c1C | 0.904% (active) | 110% | 116% | 95.8% | 80.4% | 90.7% | 68.3% | 105% | 99% | 10.6% | 36.9% | 109% | 94% |  | 79.9% | 88.9% | 95.7% | 134% |  | 90.4%
COc1cc(-c2cc3ncccc3c3[nH]c(=O)c4cccnc4c23)cc(OC)c1OC | 14.1% | 10.5% | 55.4% | 36.7% | -3.08% (active) | 51.2% | 12.6% | 5.37% (active) | 51.5% | 30.6% | 8% (active) | -3.35% (active) | 53.7% | 16.8% | 13.2% | -5.2% (active) |  | 68.2% | 42.5% | 
CN(CSc1ccc(Cl)cc1)c1ccc(CSc2ccc(Cl)cc2)cc1 | 87.8% | 83.7% | 102% | 22.2% | 68.7% | 43.3% | 70.5% | 47.4% | 76% | 62.8% | 96.8% | 86% | 84.7% |  | 38.4% |  | 84% | 79.9% |  | 49.7%
N#C/C(=C\c1ccc(-c2ccc(Br)cc2)o1)c1nc(-c2ccco2)cs1 | 101% | 97.9% | 97.7% | 76% | 101% | 101% | 91.2% | 90.8% | 102% | 80.1% | 99.5% | 78.9% | 92.7% | 93.9% | 91.5% | 85% | 81% | 100% |  | 
COc1ccc(C2(Cl)c3ccccc3N(c3ccccc3)c3ccccc32)cc1 | 16.8% | 8.99% (active) | -57% (active) | -23.8% (active) | -28.4% (active) | 15.4% | -36.6% (active) | -20.3% (active) | -41.5% (active) | 8.52% (active) | 3.7% (active) | 3.72% (active) | 6.63% (active) | -87.5% (active) | -24.4% (active) | -87.3% (active) |  | -74.7% (active) | -84.3% (active) | 
CCSc1sc(-c2ccc(C)cc2)nc1[P+](c1ccccc1)(c1ccccc1)c1ccccc1 | 4.57% (active) | 0.0447% (active) | -28.4% (active) | -24.8% (active) | -37% (active) | 7.81% (active) | -11.3% (active) | 9.93% (active) | -3.94% (active) | 1.86% (active) | 2.52% (active) | -8.6% (active) | 8.14% (active) |  | -11.5% (active) | -98.7% (active) | -42.5% (active) | 15.2% |  | -8.96% (active)
CCN(CC)c1ccc(/C=C/c2cc(C)c3ccccc3n2)cc1 | 94.2% | 25.3% | 59.4% | 42.4% | 13.2% | 82.5% | 41.5% | 48.4% | 60.5% | 29.8% | 8.05% (active) | 42.7% | 59.7% | 43% | 65% |  | 38.4% | 55.1% | 52.2% | 
